VACV mCherry inh = inhibitors of vaccinia virus infection (mCherry reporter signal); Vaccinia virus mCherry reporter infection, fluorescence; Potency, µM (series often up to 36.5 µM), for inactives: at the top dose activity change, negative = inhibition, actives largely listed as inhibitors; 310,000 tested, 0.63% active; AID 720579; calls by dose curve; tested in A549 cells; also: potency is read from the fitted curve at half-maximal effect; nearly all actives have a fitted effect of over 35% in size
MARV entry inh = Marburg virus entry inhibition. Marburg virus pseudotyped entry inhibition, cell reporter. Potency, µM (top dose mostly 37.8 µM), for the others: top-dose activity change, negative = inhibition, most hits filed as inhibitors. 300,000 tested, 1.8% active. AID 540276; calls by dose curve; tested in HEK293 cells; also: potency is read from the fitted curve at half-maximal effect
FMDV inh = blocks foot and mouth disease virus; FMDV antiviral cell-based qHTS; Potency, µM (doses to about 57.9 µM), without a hit: at the highest dose activity change, negative = inhibition, usual class: inhibitors; 410,000 tested, 1.2% active; AID 1159524; calls by dose curve; tested in HEK293T cells; also: read-out not given here; potency is read from the fitted curve at half-maximal effect; nearly all actives have a fitted effect of over 45% in size
HCMV inh = blocks human cytomegalovirus replication. HFF cells, HCMV-luciferase reporter, 72 h; hits give low values. activity change, negative = inhibition, % at 57.5 µM. 410,000 tested, 4.5% active. AID 1259415; in the data active = activity change below about -60%; inconclusive = no clear call, values can overlap the other calls; inactive = above about -39%
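Screen run at 2 compound doses on HFFs infected with reporter HCMV, MOI 1 PFU/cell. Luciferase activity from cell lysates at 72 h post infection gave inhibition relative to buffer-only and Salinomycin wells.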
LASV entry inh = Lassa virus entry inhibition; AID 540256; 300,000 tested, 1.2% active; Potency, µM (titrated, usually from 37.9 µM), without a hit: top-dose activity change, negative = inhibition, hits mostly inhibitors; Lassa virus pseudotype entry inhibition, cell reporter; calls by dose curve; tested in HEK293 cells; also: potency is read from the fitted curve at half-maximal effect; nearly all actives have a fitted effect of over 50% in size
Vaccinia Venus = vaccinia inhibition (Venus reporter). Vaccinia virus Venus reporter expression, fluorescence. Potency, µM (top dose mostly 36.5 µM), for the others: at the highest dose activity change, negative = inhibition, hits mostly inhibitors. 330,000 tested, 0.46% active. AID 720580; calls by dose curve; tested in A549 cells; also: potency is read from the fitted curve at half-maximal effect; nearly all actives have a fitted effect of over 30% in size
The depositor's hits bear a star; [ ] = dose if it differs, or a comment. Compounds with a hit are over-represented: about 6.5% of the library has one in this group of screens. % is scaled to controls: 0 for no effect and ±100 for the full control effect.

`c1ccc(CSc2nc3ncccc3[nH]2)cc1` gave VACV mCherry inh -12%, FMDV inh 37%, HCMV inh 42, LASV entry inh 2%[46.1 µM] and Vaccinia Venus -14%.
Screening CN(C)CCNC(=O)c1cc2c(s1)-c1ccc(Cl)cc1SC2 returned VACV mCherry inh inconclusive, FMDV inh inconclusive, HCMV inh -100* and Vaccinia Venus 3.5µM*.
For COc1c(C)cc(Br)cc1C(=O)Nc1ccccc1N1CCN(C(=O)c2ccccc2)CC1 the results were VACV mCherry inh -9%, MARV entry inh -17%[46.1 µM], FMDV inh 0%, HCMV inh -11, LASV entry inh inconclusive and Vaccinia Venus -6%.
For CC(=O)Nc1cc(-c2ccc(N3CCN(C)CC3)cc2)cn2c(-c3ccc(F)c(Cl)c3)cnc12 the results were VACV mCherry inh inconclusive, FMDV inh -27%, HCMV inh -30 and Vaccinia Venus inconclusive.
Screening Cc1cc2c([nH]c3ccccc32)c2c1OC(C)(C)C=C2 returned VACV mCherry inh -26%, FMDV inh 56%, HCMV inh 34 and Vaccinia Venus -26%.
For Cc1nnc(-c2ccc(N3CCOCC3)c([N+](=O)[O-])c2)o1 the results were FMDV inh 19%.
Screening CCCCCNC(=O)C1(C)CCc2nc3ccccc3n21 (centres undefined) returned HCMV inh 52.
`CN1CCN(C(c2cccc(C(F)(F)F)c2)c2nnnn2Cc2ccccc2)CC1` (centres undefined) gave VACV mCherry inh -10%, MARV entry inh 15µM*, HCMV inh -7, LASV entry inh inconclusive and Vaccinia Venus -22%.
Screening Fc1cccc(COc2ccc(Nc3ncnc4sc(-c5cccs5)cc34)cc2Cl)c1 returned LASV entry inh 16µM*.
Cc1ccc(C2CC(=O)c3cnc(N4CCN(c5ccccc5)CC4)nc3C2)cc1 (centres undefined) was read as MARV entry inh 5%, FMDV inh -3%, HCMV inh 23 and LASV entry inh -13%.
`CC(C1CC1)N(Cc1ccccc1)C(=O)NC(=O)c1ccc(F)cc1` (centres undefined) gave VACV mCherry inh -3%, MARV entry inh 5%, FMDV inh 12%, HCMV inh 20, LASV entry inh 11µM* and Vaccinia Venus -26%.
For CCOC(=O)CN1C(C(=O)c2ccccc2)=C(OC(=O)c2ccccc2)c2ccccc2S1(=O)=O the results were VACV mCherry inh -20%, MARV entry inh 0%[46.1 µM], FMDV inh -24%, HCMV inh 7, LASV entry inh -1%[46.1 µM] and Vaccinia Venus -20%.
For CC(C)COc1ccc(CNC(=S)NCc2ccccc2)cc1 the results were VACV mCherry inh -24%, MARV entry inh inconclusive, HCMV inh -82*, LASV entry inh -8% and Vaccinia Venus -23%.
`N#Cc1ccccc1OCC(=O)Nc1nc(-c2ccccn2)cs1` gave VACV mCherry inh inconclusive, FMDV inh -9%, HCMV inh -11 and Vaccinia Venus inconclusive.
`CCCN1C(=O)/C(=C/c2ccncc2)SC1=S` gave VACV mCherry inh -13%, MARV entry inh 17%, FMDV inh 0%, HCMV inh -22, LASV entry inh 0% and Vaccinia Venus -5%.
Screening O=C(Cn1c(-c2cccs2)cc2cc(F)ccc21)NCCCN1CCN(c2ccccc2F)CC1 returned VACV mCherry inh -22%, FMDV inh -29%, HCMV inh inconclusive, LASV entry inh inconclusive and Vaccinia Venus -19%.
For Cc1cc(N2CCN(C(=O)Oc3ccc([N+](=O)[O-])cc3)CC2)c2ccccc2n1 the results were VACV mCherry inh 5%, FMDV inh 25µM*, HCMV inh inconclusive and Vaccinia Venus -20%.
Screening Cc1ccc(NC(=O)Cn2c(-c3ccc4c(c3)OCO4)cn(-c3ccccc3)c2=O)cc1 returned VACV mCherry inh -3%, MARV entry inh inconclusive, FMDV inh 25%, HCMV inh 77, LASV entry inh -4%[46.1 µM] and Vaccinia Venus -9%.
CCN(CC)Cc1c(C(=O)N/N=C/c2ccco2)nnn1-c1nonc1N was read as FMDV inh 2% and HCMV inh 9.
Screening CC#CCN1C(=O)NC(c2ccccc2)C(C(=O)OCC)=C1c1ccccc1 (centres undefined) returned MARV entry inh 7%[14.2 µM].
For CC(C)C[C@H](N)c1nnc(S(=O)(=O)Cc2ccc(F)cc2)o1 the results were MARV entry inh inconclusive, FMDV inh 22µM*, LASV entry inh inconclusive and Vaccinia Venus -10%.
For COc1cc(-c2nc(-c3cccc(Cl)c3)c(-c3ccccc3)[nH]2)cc(OC)c1OC the results were VACV mCherry inh -25%, MARV entry inh inconclusive, FMDV inh -17%, HCMV inh -33, LASV entry inh inconclusive and Vaccinia Venus -14%.
Screening Cc1cccc(C)c1NC(=O)CSc1nc(-c2cccs2)cc(C(F)(F)F)n1 returned VACV mCherry inh 2%, MARV entry inh 10%[46.1 µM], FMDV inh -9%, HCMV inh inconclusive, LASV entry inh 2%[46.1 µM] and Vaccinia Venus 11%.
For COc1ccc(Cl)cc1NC(=O)c1ncn(-c2ccccc2)n1 the results were VACV mCherry inh -15%, MARV entry inh 10%[46.1 µM], FMDV inh 17%, HCMV inh 51, LASV entry inh 1%[46.1 µM] and Vaccinia Venus -16%.
Screening Cc1ccc(N2CCn3c2nc2c3c(=O)n(CCCc3ccccc3)c(=O)n2C)cc1C returned VACV mCherry inh -11%, FMDV inh -10%, HCMV inh -22, LASV entry inh 2%[46.1 µM] and Vaccinia Venus -4%.
`COC(=O)C(Cc1c[nH]c2ccccc12)NC(=O)c1cc(-c2ccc(OC)c(OC)c2)oc1C` (centres undefined) gave VACV mCherry inh -25%, MARV entry inh inconclusive, FMDV inh -28%, HCMV inh 43, LASV entry inh 10µM* and Vaccinia Venus -17%.
For Cc1ccc(NC(=O)C2CCCN(c3nc4ccccc4s3)C2)c(C)c1 (centres undefined) the results were VACV mCherry inh -12%, MARV entry inh 1%[46.1 µM], FMDV inh -22%, HCMV inh 7, LASV entry inh 12%[46.1 µM] and Vaccinia Venus -15%.
Cc1cc(C)c2nc3nc(C)c(C)cc3c(N)c2c1 was read as VACV mCherry inh inconclusive, MARV entry inh inconclusive, FMDV inh -13%, HCMV inh -99*, LASV entry inh inconclusive and Vaccinia Venus inconclusive.
For O=C1/C(=C/c2ccccc2F)SC(=S)N1CC(=O)N1CCCCC1c1cccnc1 (centres undefined) the results were FMDV inh 0% and HCMV inh -76*.
`CCOC(=O)c1cccc2c1-c1ccccc1/C2=N/O` gave VACV mCherry inh inconclusive, MARV entry inh 0%, HCMV inh -71*, LASV entry inh -3% and Vaccinia Venus inconclusive.
For Cc1c(C(=O)NCC2COCCO2)cnn1-c1ncc2c(n1)-c1ccccc1CC2 (centres undefined) the results were VACV mCherry inh inconclusive, FMDV inh 27% and Vaccinia Venus inconclusive.

Bioassay records deposited in PubChem BioAssay by National Center for Advancing Translational Sciences (NCATS).
